Results with a measured potency or affinity are listed apart. Active and inactive are the calls of the source. The rule behind the calls is not given here.
Test: CCR5-tropic HIV-1 fusion blockers – cell-based, CCR5-tropic Env, dose response (AID 2279)
Conditions: CCR5-tropic HIV-1 Env, reporter read-out; series mostly up to 50 µM

outcome, inactive:
O=C(Nc1ccc(C(=O)O)cc1)/C(=C\C=C\c1ccccc1)NC(=O)c1cccc(Br)c1
O=C(O)CCN1C(=O)/C(=C\c2cccc(Oc3ccccc3)c2)SC1=S
COc1cc(C(c2c(C(=O)O)[nH]c3ccccc23)c2c(C(=O)O)[nH]c3ccccc23)ccc1OCc1ccccc1
O=C(O)COc1ccccc1/C=N/NC(=O)CSc1nnc(SCc2cccc3ccccc23)s1
O=C1NN(c2ccc(Cl)c(Cl)c2)C(=O)/C1=C/c1cccc(OC(=O)c2cccs2)c1
CCC(C)(C)C1CCc2c(sc(NC(=O)c3ccccc3C(=O)O)c2C#N)C1 (stereo not given)
O=C(O)C(c1ccccc1)N1C(=O)/C(=C\c2ccc(O)c(O)c2)SC1=S (stereo not given)
N#Cc1c(SCC(=O)Nc2nc3ccc(Br)cc3s2)sc2c(O)cc(=O)[nH]c12
O=C(O)c1[nH]c2ccccc2c1C(c1cccc(O)c1)c1c(C(=O)O)[nH]c2ccccc12
CCOC(=O)c1sc(N2C(=O)C(O)=C(C(=O)c3ccco3)C2c2ccc([N+](=O)[O-])cc2)nc1C (stereo not given)
CC1=C(C(=O)Nc2ccccc2)C(c2ccc(Cl)cc2)n2c(s/c(=C/c3cccc(OCC(=O)O)c3)c2=O)=N1 (stereo not given)
Cc1cc(N2C(=O)C(O)=C(C(=O)c3cc4ccccc4o3)C2c2ccc(Cl)cc2)no1 (stereo not given)
Cc1cc(N2C(=O)C(O)=C(C(=O)c3ccc(C)o3)C2c2cccc(Oc3ccccc3)c2)no1 (stereo not given)
O=C(O)CN1C(=O)/C(=C\c2cccc(OCc3ccc(Cl)cc3)c2)SC1=S
Cc1c(CC(=O)O)c(=O)oc2c(C)c3occ(-c4ccc(Br)cc4)c3cc12
COc1cc(Cl)cc(C(c2c(C(=O)O)[nH]c3ccccc23)c2c(C(=O)O)[nH]c3ccccc23)c1O
CCCOc1ccc(C2C(C(=O)c3cc4ccccc4o3)=C(O)C(=O)N2c2cc(C)on2)cc1 (stereo not given)
Cc1ccc(/C=C2\SC(=S)N(CCCC(=O)Nc3ccccc3C(=O)O)C2=O)cc1
COc1ccc(-c2cc(-c3ccc(Cl)cc3)c(C#N)c(SCC(=O)O)n2)cc1
Cc1cc(C)c2nc(N3C(=O)C(O)=C(C(=O)c4ccco4)C3c3ccco3)sc2c1 (stereo not given)
CCOc1cc(/C=C2\SC(=S)N(C(C(=O)O)c3ccccc3)C2=O)ccc1O (stereo not given)
CCOc1cc(/C=N/NC(=O)c2ccc(-c3csc(Nc4ccc(C)cc4)n3)cc2)ccc1OCC(=O)O
O=C(O)c1ccc(/C=N/NC(=O)c2ccc(CN3c4cccc5cccc(c45)S3(=O)=O)cc2)cc1
CCOc1cc(/C=C2/C(=N)N3C(=NC2=O)SN=C3S(=O)(=O)CC)ccc1OC(=O)c1ccco1
CCS(=O)(=O)C1=NN2C(=N)/C(=C\c3ccc(OCCOc4cccc(OC)c4)c(OC)c3)C(=O)N=C2S1
CCOc1cc(/C=C2/C(=N)N3C(=NC2=O)SN=C3S(C)(=O)=O)ccc1OS(=O)(=O)c1ccccc1
O=c1/c(=C\c2cc([N+](=O)[O-])cc([N+](=O)[O-])c2O)sc2nc3ccccc3n12
Cc1ccc2nc(N3C(=O)C(O)=C(C(=O)c4ccco4)C3c3cccc(O)c3)sc2c1 (stereo not given)
CCOc1ccc(C2C(C(=O)Nc3ccccc3)=C(C)N=c3s/c(=C/c4cccc(OCC(=O)O)c4)c(=O)n32)cc1 (stereo not given)
COc1cc(/C=C2\C(=N)N3N=C(S(C)(=O)=O)SC3=NC2=O)cc(OC)c1OCCOc1ccccc1C
Cc1ccc(NC(=O)COc2cccc(/C=C3\SC(=S)N(CCC(=O)O)C3=O)c2)cc1Cl
CSc1nc(SCC(=O)O)c2sc3nc(-c4ccccc4)c4c(c3c2n1)CCC4
Cc1cccc(OCC(=O)Nc2ccc(C(=O)Nc3ccccc3C(=O)O)cc2)c1C
O=C(CN1C(=O)/C(=C2\SC(=S)N(CCS(=O)(=O)O)C2=O)c2ccccc21)Nc1cccc(Br)c1
CC(Oc1ccc(Cl)cc1Cl)C(=O)Nc1ccc(S(=O)(=O)Nc2cnc3ccccc3n2)cc1 (stereo not given)
